# Source: PubChem BioAssay (NCI)
# About 83,000 compounds went through this panel and 20% of them were active in at least one assay; those are over-represented in the sample as a whole.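 The endpoint reported here, percent growth, reads 100 for growth as untreated, 0 for no net growth and -100 for all cells dead.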 A number with no mark means an inactive call. Active and inactive are the calls of the source. Rule for the calls: active = growth percent below 10; inactive = the rest.
# System: RXF 393 renal
# Assay: NCI-60 one-dose screen, 48 h (100 = growth as untreated, 0 = no growth, -100 = all killed)
# Conditions: 10 µM unless noted
row,SMILES,growth
1,Nc1c(C(=O)Nc2c(Cl)cccc2Cl)sc2nc3c(cc12)CCCC3,87.9%
2,COc1cc2ncnc(Nc3ccc(OCc4cccc(F)c4)c(Cl)c3)c2cc1NC(=O)C1CCCC1,83%
3,O=C(N/N=C/c1ccccc1SSc1ccccc1/C=N/NC(=O)c1ccccc1)c1ccccc1,34.2%
4,C[C@@H]1CCCCCCCCC[C@H](O)C(=O)C[C@@H](SC[C@@H](O)C(=O)O)C(=O)O1,112%
5,C=C(C)[C@@H]1CC[C@]2(C)[C@H](CC=C3[C@@H]4CC(C)(C)CC[C@]4(C(=O)OC)CC[C@]32C)[C@@]1(C)CC/C(N)=N/O,-49.4% (active)
6,C=C(C)[C@@H]1CC[C@]2(C)[C@H](CC=C3[C@@H]4CC(C)(C)CC[C@]4(C=O)CC[C@]32C)[C@@]1(C)CCCN,67.1%
7,Cc1ccc(/C=C(\C#N)c2cc3ccccc3n2C)cc1,20.6%
8,N=C(N)c1ccc(S(N)(=O)=O)cc1,66.7%
9,COc1ccc(-c2cc(=O)oc3ccc(Cl)cc23)cc1F,38.7%
10,CCSc1sc(-c2ccc(C)cc2)nc1[P+](c1ccccc1)(c1ccccc1)c1ccccc1,-37% (active)
11,COC(=O)[C@]12CC[C@@H](C)[C@H](C)[C@@H]1C1=CC(=O)[C@@H]3[C@@]4(C)C[C@@H](O)[C@H](O)[C@@]5(C)COC(=C45)C[C@@]3(C)[C@]1(C)CC2,63.1%
12,O=S(=O)(NCCNc1cc(-c2cn(-c3ccccc3)nc2-c2cccc(O)c2)ccn1)c1ccc(Br)cc1,40.1%
13,Brc1ccc2[nH]cc(-c3nc(-c4c[nH]c5ncccc45)cs3)c2c1,21.8%
14,Cc1ccc(-c2ccc(Nc3ccccc3)nn2)cc1S(N)(=O)=O,91.8%
15,Cn1c2c(Cl)c(Cl)ccc2c2c(C#N)c[nH]c(=O)c21,97.2%
16,C/C(=N/NC(N)=S)C(=O)O,116%
17,CCCCC[C@H]1C/C=C2/C(=O)C=C[C@@H]2C/C=C\CCCC(=O)O[C@@H](CCCCC)C/C=C2/C(=O)C=C[C@@H]2C/C=C\CCCC(=O)O1,-92.4% (active)
18,C#CCn1c(C)cc(C)c(C#N)c1=O,124%
19,N#CC1C(=N)Cc2ccccc2-c2ccccc21 (stereo unspecified),58.4%

row,SMILES,growth
1,Cc1cc(N2CCCCC2)nc(N(CCNc2ccnc3cc(Cl)ccc23)Cc2ccco2)n1,33.3%
2,C[C@@H](C(=O)O)c1ccc2c3cc(Cl)ccc3n(Cc3cc(=O)oc4ccc(Cl)cc34)c2c1,116%
3,C=C1C(=O)O[C@H]2[C@H]1CC/C(COC(=O)NCc1cc3ccccc3[nH]1)=C\CC[C@@]1(C)O[C@@H]21,-86.2% (active)
4,CCOC(=O)N1CCN(CCCCOc2ccc(C(C)(C)CC)cc2)CC1,111%
5,OCC(CO)(CCl)CCl,113%
6,COc1ccc(-c2cc(/C=C/C(=O)c3ccc(N)cc3)[nH]n2)cc1,20%
7,CC(C)(C)c1nc(-c2ccc(O)c(O)c2)cs1,72%
8,Brc1ccc(Cn2nnnc2-c2ccn(-c3ccccc3)n2)cc1,87.1%
9,COC(=O)C(Cc1ccccc1)n1cc(COc2nc(Cl)nc(Nc3ccc(Cl)cc3)n2)nn1 (stereo unspecified),101%
10,COc1cccc(-c2nn(-c3ccccc3)cc2-c2ccnc(NCCNS(=O)(=O)c3ccccc3)c2)c1,63.7%
11,Nc1c(C(=O)Nc2cccc3ccccc23)sc2nc3c(cc12)CCCC3,27.4%
12,Cn1cc(-c2csc(-c3cn(CCN)c4ccc(F)cc34)n2)c2cccnc21,82.6%
13,COc1ccc(NC(=S)N/N=C/c2ccccc2SSCCC(=O)OC[C@H]2O[C@H](O)[C@H](O)[C@@H](O)[C@@H]2O)cc1,104%
14,c1ccc(-c2nc(Nc3ccc(-c4nc5ccccc5[nH]4)cc3)nc(N3CCOCC3)n2)cc1,-75.1% (active)
15,COc1cnc2c(c1)C(=O)c1c-2n(CCCNC2=NCCS2)c(=O)c2cc([N+](=O)[O-])ccc12,-2.16% (active)
16,OCCNc1nc(Nc2ccc(Cl)c(Cl)c2)nc2ccccc12,16.8%
17,Oc1ccc(CCC2CCCC(CCc3ccc(OCCF)cc3)N2)cc1 (stereo unspecified),84.7%
18,Cc1ccsc1-c1ccc2c(c1)COC2(CCCN(C)C)c1ccc(F)cc1 (stereo unspecified),28.2%
19,COc1ccc(NC(=O)c2ccoc2COc2ccccc2)cc1,93.9%

# System: SF-268 CNS
# Assay: as above
# Conditions: 10 µM unless noted
row,SMILES,growth
1,Nc1c(C(=O)Nc2c(Cl)cccc2Cl)sc2nc3c(cc12)CCCC3,80.9%
2,COc1cc2ncnc(Nc3ccc(OCc4cccc(F)c4)c(Cl)c3)c2cc1NC(=O)C1CCCC1,89.1%
3,O=C(N/N=C/c1ccccc1SSc1ccccc1/C=N/NC(=O)c1ccccc1)c1ccccc1,32%
4,C[C@@H]1CCCCCCCCC[C@H](O)C(=O)C[C@@H](SC[C@@H](O)C(=O)O)C(=O)O1,98%
5,C=C(C)[C@@H]1CC[C@]2(C)[C@H](CC=C3[C@@H]4CC(C)(C)CC[C@]4(C(=O)OC)CC[C@]32C)[C@@]1(C)CC/C(N)=N/O,67.9%
6,C=C(C)[C@@H]1CC[C@]2(C)[C@H](CC=C3[C@@H]4CC(C)(C)CC[C@]4(C=O)CC[C@]32C)[C@@]1(C)CCCN,83.2%
7,Cc1ccc(/C=C(\C#N)c2cc3ccccc3n2C)cc1,64.4%
8,N=C(N)c1ccc(S(N)(=O)=O)cc1,96.1%
9,COc1ccc(-c2cc(=O)oc3ccc(Cl)cc23)cc1F,26.2%
10,CCSc1sc(-c2ccc(C)cc2)nc1[P+](c1ccccc1)(c1ccccc1)c1ccccc1,7.81% (active)
11,COC(=O)[C@]12CC[C@@H](C)[C@H](C)[C@@H]1C1=CC(=O)[C@@H]3[C@@]4(C)C[C@@H](O)[C@H](O)[C@@]5(C)COC(=C45)C[C@@]3(C)[C@]1(C)CC2,80.8%
12,O=S(=O)(NCCNc1cc(-c2cn(-c3ccccc3)nc2-c2cccc(O)c2)ccn1)c1ccc(Br)cc1,36.1%
13,Brc1ccc2[nH]cc(-c3nc(-c4c[nH]c5ncccc45)cs3)c2c1,59%
14,Cc1ccc(-c2ccc(Nc3ccccc3)nn2)cc1S(N)(=O)=O,97.4%
15,Cn1c2c(Cl)c(Cl)ccc2c2c(C#N)c[nH]c(=O)c21,99%
16,C/C(=N/NC(N)=S)C(=O)O,101%
17,CCCCC[C@H]1C/C=C2/C(=O)C=C[C@@H]2C/C=C\CCCC(=O)O[C@@H](CCCCC)C/C=C2/C(=O)C=C[C@@H]2C/C=C\CCCC(=O)O1,-78.7% (active)
18,C#CCn1c(C)cc(C)c(C#N)c1=O,98.3%
19,N#CC1C(=N)Cc2ccccc2-c2ccccc21 (stereo unspecified),61%

row,SMILES,growth
1,Cc1cc(N2CCCCC2)nc(N(CCNc2ccnc3cc(Cl)ccc23)Cc2ccco2)n1,60.7%
2,C[C@@H](C(=O)O)c1ccc2c3cc(Cl)ccc3n(Cc3cc(=O)oc4ccc(Cl)cc34)c2c1,93.4%
3,C=C1C(=O)O[C@H]2[C@H]1CC/C(COC(=O)NCc1cc3ccccc3[nH]1)=C\CC[C@@]1(C)O[C@@H]21,59.3%
4,CCOC(=O)N1CCN(CCCCOc2ccc(C(C)(C)CC)cc2)CC1,105%
5,OCC(CO)(CCl)CCl,98%
6,COc1ccc(-c2cc(/C=C/C(=O)c3ccc(N)cc3)[nH]n2)cc1,17%
7,CC(C)(C)c1nc(-c2ccc(O)c(O)c2)cs1,67.1%
8,Brc1ccc(Cn2nnnc2-c2ccn(-c3ccccc3)n2)cc1,73.2%
9,COC(=O)C(Cc1ccccc1)n1cc(COc2nc(Cl)nc(Nc3ccc(Cl)cc3)n2)nn1 (stereo unspecified),97.8%
10,COc1cccc(-c2nn(-c3ccccc3)cc2-c2ccnc(NCCNS(=O)(=O)c3ccccc3)c2)c1,50%
11,Nc1c(C(=O)Nc2cccc3ccccc23)sc2nc3c(cc12)CCCC3,50.1%
12,Cn1cc(-c2csc(-c3cn(CCN)c4ccc(F)cc34)n2)c2cccnc21,85.9%
13,COc1ccc(NC(=S)N/N=C/c2ccccc2SSCCC(=O)OC[C@H]2O[C@H](O)[C@H](O)[C@@H](O)[C@@H]2O)cc1,61.1%
14,c1ccc(-c2nc(Nc3ccc(-c4nc5ccccc5[nH]4)cc3)nc(N3CCOCC3)n2)cc1,-43.4% (active)
15,COc1cnc2c(c1)C(=O)c1c-2n(CCCNC2=NCCS2)c(=O)c2cc([N+](=O)[O-])ccc12,-39.4% (active)
16,OCCNc1nc(Nc2ccc(Cl)c(Cl)c2)nc2ccccc12,48.6%
17,Oc1ccc(CCC2CCCC(CCc3ccc(OCCF)cc3)N2)cc1 (stereo unspecified),99.1%
18,Cc1ccsc1-c1ccc2c(c1)COC2(CCCN(C)C)c1ccc(F)cc1 (stereo unspecified),65.2%
19,COc1ccc(NC(=O)c2ccoc2COc2ccccc2)cc1,97.5%
